Experimental data: PubChem BioAssay AID1159580 (chemical genetic matrix, 2015)
Among all 5,500 compounds or so, about 2,000 (36%) were called active. Inconclusive results (about 18%) are left out. Rule as the data show it: active = normalized growth mostly below about 0.91 (no sharp cut-off); inconclusive = no clear call, values can overlap the other calls; inactive = mostly above about 0.92. The list shows a part of the results.

Test: chemical genetic growth profiling, strain panel (AID 1159580);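 also: tested at 20 µM; growth read once vehicle control cultures reached saturation at 30 °C; 1 = growth at the plate median or of vehicle wells; lower values mean less growth of the strain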
Conditions: growth OD

Measured: normalized growth

C=NC(C(=O)NC1C(=O)N2C1SC(C)(C)C2C(=O)O)c1ccccc1 (configuration not stated)
inactive: S. cerevisiae deletion strains, locus YJR075W, strain HOC1, hits give low values 0.991 | S. cerevisiae deletion strains, locus YKL009W, strain mrt4, hits give low values 1.02 | S. cerevisiae deletion strains, locus YKL068W, hits give low values 1.02 | S. cerevisiae deletion strains, locus YKL085W, strain MDH1 (second series), hits give low values 1.04 | S. cerevisiae deletion strains, locus YKL085W, strain MDH1, hits give low values 1.04 | S. cerevisiae deletion strains, locus YKL160W, strain elf1, hits give low values 0.98 | S. cerevisiae deletion strains, locus YKL190W, strain CNB1, hits give low values 1.01 | S. cerevisiae deletion strains, locus YKR001C, strain vps1, hits give low values 1.02 | S. cerevisiae deletion strains, locus YKR026C, strain gcn3, hits give low values 0.999 | S. cerevisiae deletion strains, locus YKR091W, strain srl3, hits give low values 0.999 | S. cerevisiae deletion strains, locus YLL001W, strain dnm1, hits give low values 0.943 | S. cerevisiae deletion strains, locus YLL026W, hits give low values 1.01 | S. cerevisiae deletion strains, locus YLL041C, strain sdh2, hits give low values 0.996 | S. cerevisiae deletion strains, locus YLR027C, strain aat2, hits give low values 1.02 | S. cerevisiae deletion strains, locus YLR039C, strain RIC1, hits give low values 1.03 | S. cerevisiae deletion strains, locus YLR058C, strain SHM2, hits give low values 1.01 | S. cerevisiae deletion strains, locus YLR102C, strain apc9, hits give low values 1.02 | S. cerevisiae deletion strains, locus YLR113W, strain HOG1, hits give low values 1.01 | S. cerevisiae deletion strains, locus YLR221C, strain rsa3, hits give low values 1.06 | S. cerevisiae deletion strains, locus YLR258W, strain gsy2, hits give low values 1.01 | S. cerevisiae deletion strains, locus YLR262C, strain YPT6 (second series), hits give low values 1.01 | S. cerevisiae deletion strains, locus YLR262C, strain YPT6, hits give low values 1.06 | S. cerevisiae deletion strains, locus YLR268W, strain sec22, hits give low values 1.01 | S. cerevisiae deletion strains, locus YLR320W, strain mms22, hits give low values 1.07 | S. cerevisiae deletion strains, locus YLR330W, strain CHS5, hits give low values 1.01 | S. cerevisiae deletion strains, locus YLR342W, strain FKS1 (second series), hits give low values 1.03 | S. cerevisiae deletion strains, locus YLR342W, strain FKS1, hits give low values 1.02 | S. cerevisiae deletion strains, locus YLR357W, strain rsc2, hits give low values 0.912 | S. cerevisiae deletion strains, locus YLR370C, strain arc18, hits give low values 1.01 | S. cerevisiae deletion strains, locus YLR371W, strain rom2, hits give low values 1.02 | S. cerevisiae deletion strains, locus YLR384C, strain iki3, hits give low values 0.999 | S. cerevisiae deletion strains, locus YLR418C, strain cdc73, hits give low values 1.02 | S. cerevisiae deletion strains, locus YML016C, strain PPZ1, hits give low values 1.01 | S. cerevisiae deletion strains, locus YML032C, strain rad52, hits give low values 1.02 | S. cerevisiae deletion strains, locus YML120C, strain ndi1, hits give low values 0.972 | S. cerevisiae deletion strains, locus YML124C, strain tub3, hits give low values 1.01 | S. cerevisiae deletion strains, locus YMR058W, strain fet3, hits give low values 0.987 | S. cerevisiae deletion strains, locus YMR078C, strain ctf18, hits give low values 1.01 | S. cerevisiae deletion strains, locus YMR125W, strain sto1, hits give low values 0.929 | S. cerevisiae deletion strains, locus YMR129W, hits give low values 1 | S. cerevisiae deletion strains, locus YMR205C, strain PFK2, hits give low values 0.982 | S. cerevisiae deletion strains, locus YMR223W, strain ubp8, hits give low values 1.02 | S. cerevisiae deletion strains, locus YMR231W, strain pep5, hits give low values 1.01 | S. cerevisiae deletion strains, locus YMR263W, strain SAP30, hits give low values 1.01 | S. cerevisiae deletion strains, locus YMR307W, strain GAS1, hits give low values 0.993 | S. cerevisiae deletion strains, locus YNL067W, strain RPL9B, hits give low values 0.996 | S. cerevisiae deletion strains, locus YNL071W, strain lat1, hits give low values 0.998 | S. cerevisiae deletion strains, locus YNL128W, strain TEP1, hits give low values 1 | S. cerevisiae deletion strains, locus YNL153C, strain GIM3, hits give low values 1.01 | S. cerevisiae deletion strains, locus YNL183C, strain NPR1, hits give low values 0.944 | S. cerevisiae deletion strains, locus YNL209W, strain ssb2, hits give low values 0.994 | S. cerevisiae deletion strains, locus YNL233W, strain BNI4, hits give low values 1.02 | S. cerevisiae deletion strains, locus YNL248C, strain rpa49, hits give low values 0.975 | S. cerevisiae deletion strains, locus YNL250W, strain rad50, hits give low values 1.01 | S. cerevisiae deletion strains, locus YNL271C, strain bni1, hits give low values 1.02 | S. cerevisiae deletion strains, locus YNL298W, strain CLA4, hits give low values 1.02 | S. cerevisiae deletion strains, locus YNL307C, strain MCK1, hits give low values 1.02 | S. cerevisiae deletion strains, locus YNL322C, strain KRE1 (second series), hits give low values 0.991 | S. cerevisiae deletion strains, locus YNL322C, strain KRE1, hits give low values 1.01 | S. cerevisiae deletion strains, locus YNR049C, strain mso1, hits give low values 0.998 | S. cerevisiae deletion strains, locus YNR052C, strain pop2, hits give low values 1.02 | S. cerevisiae deletion strains, locus YOL006C, strain TOP1, hits give low values 1.05 | S. cerevisiae deletion strains, locus YOL012C, strain htz1 0.974 | S. cerevisiae deletion strains, locus YOL147C, strain pex11, hits give low values 1.01 | S. cerevisiae deletion strains, locus YOR001W, strain rrp6, hits give low values 1.03 | S. cerevisiae deletion strains, locus YOR061W, strain CKA2, hits give low values 1.02 | S. cerevisiae deletion strains, locus YOR069W, strain VPS5, hits give low values 1.01 | S. cerevisiae deletion strains, locus YOR070C, strain gyp1, hits give low values 1.03 | S. cerevisiae deletion strains, locus YOR080W, strain dia2, hits give low values 1 | S. cerevisiae deletion strains, locus YOR083W, strain WHI5, hits give low values 0.989 | S. cerevisiae deletion strains, locus YOR106W, strain vam3, hits give low values 0.947 | S. cerevisiae deletion strains, locus YOR136W, strain idh2, hits give low values 1.02 | S. cerevisiae deletion strains, locus YOR144C, strain elg1, hits give low values 1.01 | S. cerevisiae deletion strains, locus YOR184W, strain ser1, hits give low values 1.05 | S. cerevisiae deletion strains, locus YOR231W, strain MKK1, hits give low values 1 | S. cerevisiae deletion strains, locus YOR265W, strain rbl2, hits give low values 1 | S. cerevisiae deletion strains, locus YOR270C, strain vph1, hits give low values 0.993 | S. cerevisiae deletion strains, locus YOR290C, strain snf2, hits give low values 0.95 | S. cerevisiae deletion strains, locus YOR316C, strain cot1, hits give low values 1.01 | S. cerevisiae deletion strains, locus YPL051W, strain arl3, hits give low values 1 | S. cerevisiae deletion strains, locus YPL055C, strain LGE1, hits give low values 1.02 | S. cerevisiae deletion strains, locus YPL078C, strain atp4, hits give low values 0.957 | S. cerevisiae deletion strains, locus YPL106C, strain sse1, hits give low values 0.983 | S. cerevisiae deletion strains, locus YPL240C, strain hsp82, hits give low values 1.01 | S. cerevisiae deletion strains, locus YPL241C, strain CIN2, hits give low values 1.01 | S. cerevisiae deletion strains, locus YPL256C, strain CLN2, hits give low values 0.994 | S. cerevisiae deletion strains, locus YPR119W, strain clb2, hits give low values 1 | S. cerevisiae deletion strains, locus YPR141C, strain kar3, hits give low values 1.01 | S. cerevisiae deletion strains, locus YPR163C, strain tif3, hits give low values 1.02 | S. cerevisiae deletion strains, locus YPR167C, strain met16, hits give low values 1.02 | S. cerevisiae deletion strains, strain wtn01, hits give low values 1.01 | S. cerevisiae strains, strain wild type, hits give low values 1.01
